Measurements: PubChem BioAssay (NCI)
This is part of a sample that, as a whole, favours compounds with a hit. Of some 83,000 tested, about 20% had one in any assay.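 Single-dose data. Exposure time 48 hours. Values below 10 considered active.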 The source made the active and inactive calls.

How the values were obtained:
Test in all cases: NCI-60 one-dose screen, 48 h (100 = growth as untreated, 0 = no growth, -100 = all killed)
Details in all cases: 10 µM unless noted
SK-MEL-2 melanoma = tested on: SK-MEL-2 melanoma
SN12C renal = tested on: SN12C renal
UO-31 renal = tested on: UO-31 renal
TK-10 renal = tested on: TK-10 renal
ACHN renal = tested on: ACHN renal
CAKI-1 renal = tested on: CAKI-1 renal
A498 renal = tested on: A498 renal
MOLT-4 leukemia = tested on: MOLT-4 leukemia
SR leukemia = tested on: SR leukemia
RPMI-8226 leukemia = tested on: RPMI-8226 leukemia
OVCAR-8 ovarian = tested on: OVCAR-8 ovarian
OVCAR-5 ovarian = tested on: OVCAR-5 ovarian
OVCAR-4 ovarian = tested on: OVCAR-4 ovarian
SK-OV-3 ovarian = tested on: SK-OV-3 ovarian
IGROV1 ovarian = tested on: IGROV1 ovarian
OVCAR-3 ovarian = tested on: OVCAR-3 ovarian
HS 578T breast = tested on: HS 578T breast
NCI/ADR-RES ovarian = tested on: NCI/ADR-RES ovarian
CCRF-CEM leukemia = tested on: CCRF-CEM leukemia

Measured: growth

c1ccc(CCn2nnc3c(Nc4ccc(N5CCOCC5)cc4)ncnc32)cc1
inactive: SK-MEL-2 melanoma 105% | SN12C renal 92.1% | UO-31 renal 87.1% | TK-10 renal 121% | ACHN renal 104% | CAKI-1 renal 86.3% | A498 renal 77.6% | MOLT-4 leukemia 66.4% | SR leukemia 36% | RPMI-8226 leukemia 68.2% | OVCAR-8 ovarian 86.2% | OVCAR-5 ovarian 88.1% | OVCAR-4 ovarian 89.3% | SK-OV-3 ovarian 93.1% | IGROV1 ovarian 95.3% | OVCAR-3 ovarian 85.9% | HS 578T breast 97.3% | NCI/ADR-RES ovarian 78.8%

COc1ccc(-c2cn[nH]c2-c2cc(OC)c3c(c2)OCCO3)cc1
active: SK-MEL-2 melanoma 9.5% | A498 renal -13.4% | OVCAR-3 ovarian -36.6% | HS 578T breast 3.05% | NCI/ADR-RES ovarian 9.78%
inactive: SN12C renal 29.6% | UO-31 renal 50.4% | TK-10 renal 57.8% | ACHN renal 38% | CAKI-1 renal 56.9% | CCRF-CEM leukemia 17.4% | MOLT-4 leukemia 12% | OVCAR-8 ovarian 26.1% | OVCAR-5 ovarian 48.1% | OVCAR-4 ovarian 73.7% | SK-OV-3 ovarian 15.9% | IGROV1 ovarian 50.2%

Cc1cc(-c2ccccc2)c(C)n1Cc1ccc(Cl)cc1
inactive: SK-MEL-2 melanoma 31.2% | SN12C renal 49.3% | UO-31 renal 50.5% | TK-10 renal 76.6% | ACHN renal 54.8% | CAKI-1 renal 21.5% | A498 renal 23.8% | CCRF-CEM leukemia 43.5% | MOLT-4 leukemia 17.1% | RPMI-8226 leukemia 44.1% | OVCAR-8 ovarian 47.2% | OVCAR-5 ovarian 64.5% | OVCAR-4 ovarian 61.6% | SK-OV-3 ovarian 62.2% | IGROV1 ovarian 50.4% | OVCAR-3 ovarian 27.3% | HS 578T breast 50.6% | NCI/ADR-RES ovarian 14%

COc1cc(NC(=O)CCl)ccc(=O)c1
inactive: SK-MEL-2 melanoma 74.3% | SN12C renal 71.7% | UO-31 renal 64.3% | TK-10 renal 35.4% | ACHN renal 74.7% | CAKI-1 renal 31% | A498 renal 85.7% | CCRF-CEM leukemia 39.7% | MOLT-4 leukemia 50.1% | OVCAR-8 ovarian 87.6% | OVCAR-5 ovarian 93.2% | OVCAR-4 ovarian 75% | IGROV1 ovarian 58.1% | OVCAR-3 ovarian 61.1% | HS 578T breast 72.2% | NCI/ADR-RES ovarian 92%

COc1cccc(-c2nc3sccn3c2-c2ccnc(NCCNS(=O)(=O)c3ccccc3)n2)c1
inactive: SK-MEL-2 melanoma 77.1% | SN12C renal 67.9% | UO-31 renal 37.7% | TK-10 renal 83% | ACHN renal 44.3% | CAKI-1 renal 53.1% | CCRF-CEM leukemia 42.6% | MOLT-4 leukemia 43.2% | SR leukemia 70.3% | RPMI-8226 leukemia 49.5% | OVCAR-8 ovarian 49.2% | OVCAR-5 ovarian 124% | OVCAR-4 ovarian 57.4% | SK-OV-3 ovarian 79.9% | IGROV1 ovarian 63.2% | OVCAR-3 ovarian 68.3% | HS 578T breast 107% | NCI/ADR-RES ovarian 47.1%

Clc1ccc2c(c1)NC1(CCSc3ccccc31)n1nccc1-2 (centres undefined)
inactive: SK-MEL-2 melanoma 98.7% | SN12C renal 104% | UO-31 renal 83.5% | TK-10 renal 96.7% | ACHN renal 100% | CAKI-1 renal 96.3% | CCRF-CEM leukemia 95.7% | MOLT-4 leukemia 90.9% | SR leukemia 91.6% | RPMI-8226 leukemia 94.6% | OVCAR-8 ovarian 100% | OVCAR-5 ovarian 92.6% | OVCAR-4 ovarian 103% | SK-OV-3 ovarian 111% | IGROV1 ovarian 102% | OVCAR-3 ovarian 94.6% | HS 578T breast 110% | NCI/ADR-RES ovarian 98.6%

CCC1CCc2nc3sc(C(=O)Nc4ccccc4F)c(N)c3cc2C1 (centres undefined)
inactive: SK-MEL-2 melanoma 52.1% | SN12C renal 89.8% | UO-31 renal 77.5% | TK-10 renal 73.7% | ACHN renal 69.4% | CAKI-1 renal 53.2% | A498 renal 44.7% | MOLT-4 leukemia 40% | SR leukemia 16.8% | RPMI-8226 leukemia 47.5% | OVCAR-8 ovarian 83.3% | OVCAR-5 ovarian 87.6% | OVCAR-4 ovarian 90.9% | SK-OV-3 ovarian 80.7% | IGROV1 ovarian 88.3% | HS 578T breast 70% | NCI/ADR-RES ovarian 62.5%

COc1cc(Cn2c(SCC(=O)Nc3ccc(Cl)cc3)nc3ccccc3c2=O)cc(OC)c1OC
inactive: SK-MEL-2 melanoma 81% | SN12C renal 71.2% | UO-31 renal 17.7% | TK-10 renal 67.8% | ACHN renal 18.9% | CAKI-1 renal 71.1% | A498 renal 41.4% | MOLT-4 leukemia 46.4% | SR leukemia 46.9% | RPMI-8226 leukemia 28.6% | OVCAR-8 ovarian 62.9% | OVCAR-5 ovarian 82.2% | OVCAR-4 ovarian 53.4% | SK-OV-3 ovarian 68.2% | IGROV1 ovarian 41.6% | NCI/ADR-RES ovarian 51.9%
active: HS 578T breast 7.73%

O=C(CN1CCOCC1)Nc1ccc(-c2nc3ccccc3s2)cc1
inactive: SK-MEL-2 melanoma 115% | SN12C renal 101% | UO-31 renal 95% | TK-10 renal 112% | ACHN renal 104% | CAKI-1 renal 99.7% | CCRF-CEM leukemia 95.5% | MOLT-4 leukemia 99.4% | SR leukemia 102% | RPMI-8226 leukemia 94% | OVCAR-8 ovarian 102% | OVCAR-5 ovarian 93.4% | OVCAR-4 ovarian 101% | SK-OV-3 ovarian 121% | IGROV1 ovarian 106% | OVCAR-3 ovarian 96.3% | HS 578T breast 110% | NCI/ADR-RES ovarian 105%

COc1ccc(/C=C/c2cc(N3CCOCC3)c3cc(F)c(F)cc3n2)cc1OC
active: CAKI-1 renal 8.6% | MOLT-4 leukemia 9.14% | NCI/ADR-RES ovarian 4.66%
inactive: SK-MEL-2 melanoma 45% | SN12C renal 44.4% | UO-31 renal 18.2% | TK-10 renal 31.9% | ACHN renal 26.4% | A498 renal 54.8% | SR leukemia 16.2% | RPMI-8226 leukemia 43.2% | OVCAR-8 ovarian 28.6% | OVCAR-5 ovarian 65.5% | OVCAR-4 ovarian 35.8% | SK-OV-3 ovarian 55.5%

CCOC(=O)C(Cc1ccccc1)n1c(O)c(C=Nc2ccc(C(=O)OCCN(CC)CC)cc2)sc1=O (centres undefined)
inactive: SK-MEL-2 melanoma 90.7% | SN12C renal 92.1% | UO-31 renal 84.7% | TK-10 renal 112% | ACHN renal 104% | CAKI-1 renal 97.4% | CCRF-CEM leukemia 68.2% | MOLT-4 leukemia 69.3% | SR leukemia 23.7% | RPMI-8226 leukemia 68% | OVCAR-8 ovarian 92.8% | OVCAR-5 ovarian 100% | OVCAR-4 ovarian 89.4% | SK-OV-3 ovarian 106% | IGROV1 ovarian 97.5% | OVCAR-3 ovarian 93% | HS 578T breast 88.1%

O=C(CCC(=O)OC1CCCC1)OC1CCCC1
inactive: SK-MEL-2 melanoma 93.2% | SN12C renal 107% | UO-31 renal 90.4% | TK-10 renal 97.8% | ACHN renal 95% | CAKI-1 renal 95.8% | A498 renal 101% | MOLT-4 leukemia 89.9% | RPMI-8226 leukemia 95.1% | OVCAR-8 ovarian 91.6% | OVCAR-5 ovarian 98.7% | OVCAR-4 ovarian 107% | IGROV1 ovarian 110% | OVCAR-3 ovarian 102% | NCI/ADR-RES ovarian 105%

Cn1c(-c2nonc2NC(=O)c2ccc(F)cc2)nc2ccccc21
active: MOLT-4 leukemia -1.74%
inactive: SK-MEL-2 melanoma 112% | SN12C renal 102% | UO-31 renal 91.2% | TK-10 renal 124% | ACHN renal 112% | CAKI-1 renal 105% | A498 renal 85.6% | RPMI-8226 leukemia 106% | OVCAR-8 ovarian 96.6% | OVCAR-5 ovarian 117% | OVCAR-4 ovarian 114% | SK-OV-3 ovarian 111% | IGROV1 ovarian 104% | OVCAR-3 ovarian 119% | HS 578T breast 110% | NCI/ADR-RES ovarian 106%

CCC(C)NCC(=O)O (centres undefined)
inactive: SK-MEL-2 melanoma 85.6% | SN12C renal 110% | UO-31 renal 98.4% | TK-10 renal 107% | ACHN renal 97.7% | CAKI-1 renal 97.7% | A498 renal 107% | MOLT-4 leukemia 106% | SR leukemia 93.5% | OVCAR-8 ovarian 110% | OVCAR-5 ovarian 96% | OVCAR-4 ovarian 105% | SK-OV-3 ovarian 106% | IGROV1 ovarian 110% | OVCAR-3 ovarian 111% | NCI/ADR-RES ovarian 110%

CC1=NN2C(=NC3=C(CCC/C3=C\c3ccc(Cl)cc3)C2c2ccc(Cl)cc2)S1 (centres undefined)
active: RPMI-8226 leukemia -18.4%
inactive: SK-MEL-2 melanoma 86.3% | SN12C renal 102% | UO-31 renal 86.1% | TK-10 renal 111% | ACHN renal 98.2% | CAKI-1 renal 99.9% | A498 renal 87.6% | MOLT-4 leukemia 72.9% | SR leukemia 64.5% | OVCAR-8 ovarian 90.2% | OVCAR-5 ovarian 103% | OVCAR-4 ovarian 86.8% | IGROV1 ovarian 103% | OVCAR-3 ovarian 108% | HS 578T breast 101% | NCI/ADR-RES ovarian 106%

CCN(C(=O)c1cc2ccccc2[nH]1)[C@H]1CCC[C@@H](NCc2ccc(OC)cc2)C1
inactive: SK-MEL-2 melanoma 100% | SN12C renal 92.2% | UO-31 renal 66% | TK-10 renal 81% | ACHN renal 94.7% | CAKI-1 renal 96% | CCRF-CEM leukemia 102% | MOLT-4 leukemia 70.2% | SR leukemia 69.2% | RPMI-8226 leukemia 86% | OVCAR-8 ovarian 100% | OVCAR-5 ovarian 85.5% | OVCAR-4 ovarian 83.3% | SK-OV-3 ovarian 96.6% | IGROV1 ovarian 85.4% | OVCAR-3 ovarian 89.6% | HS 578T breast 89.3% | NCI/ADR-RES ovarian 88.4%

C=CCOc1cccc(/C=C/C(=O)c2sc(Nc3cccnc3)nc2C)c1
inactive: SK-MEL-2 melanoma 84.4% | SN12C renal 40.9% | UO-31 renal 47.7% | TK-10 renal 113% | ACHN renal 54.3% | CAKI-1 renal 81% | CCRF-CEM leukemia 15.2% | MOLT-4 leukemia 76.3% | SR leukemia 42.4% | RPMI-8226 leukemia 23.1% | OVCAR-8 ovarian 52.6% | OVCAR-5 ovarian 108% | OVCAR-4 ovarian 69.5% | SK-OV-3 ovarian 88.5% | IGROV1 ovarian 62.9% | OVCAR-3 ovarian 14.9% | HS 578T breast 99.9% | NCI/ADR-RES ovarian 50.2%

Cc1nc(Nc2cccnc2)sc1C(=O)/C=C/c1ccc(Cl)cc1
active: SN12C renal 7.95% | TK-10 renal 8.61% | CCRF-CEM leukemia 1.72% | SR leukemia 6.11% | RPMI-8226 leukemia -4.94% | OVCAR-3 ovarian 7.38%
inactive: SK-MEL-2 melanoma 82.6% | UO-31 renal 25.3% | ACHN renal 40.1% | CAKI-1 renal 47.1% | MOLT-4 leukemia 53% | OVCAR-8 ovarian 14.9% | OVCAR-5 ovarian 37.3% | OVCAR-4 ovarian 82.4% | SK-OV-3 ovarian 81.3% | IGROV1 ovarian 14.9% | HS 578T breast 98.9% | NCI/ADR-RES ovarian 35.4%

CCNCc1ccncc1
inactive: SK-MEL-2 melanoma 106% | SN12C renal 108% | UO-31 renal 89.8% | TK-10 renal 99.5% | ACHN renal 108% | CAKI-1 renal 94% | A498 renal 97.8% | MOLT-4 leukemia 92% | RPMI-8226 leukemia 98.8% | OVCAR-8 ovarian 103% | OVCAR-5 ovarian 112% | OVCAR-4 ovarian 97.8% | SK-OV-3 ovarian 94.7% | OVCAR-3 ovarian 110% | HS 578T breast 103% | NCI/ADR-RES ovarian 106%
